Source: PubChem BioAssay (NCATS)
Records with an inconclusive call do not appear. Where a call stands in place of a potency, no number is given. Activity calls are given as the source filed them. Calls follow the shape of the dose curve; as a rule, active = well fitted curve in the direction sought with a large enough effect; inconclusive = small, poorly fitted or top-dose-only effect, or another doubt; inactive = no such curve, though single readings can be large; an effect the other way counts as inactive or inconclusive.

Biological target: Furin (Homo sapiens) (UniProt P09958)
Experiment: Furin counterscreen qHTS for Zika virus inhibitors (AID 1347149); also: nearly all actives have a fitted effect of over 70% in size; also: potency is read from the fitted curve at half-maximal effect
Conditions: furin enzymatic counterscreen, fluorogenic substrate; series mostly up to 57.5 µM
In short: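 Counterscreen measures cleavage of 2 microM BOC-RVRR-AMC, below its ~15 microM Km, by 5 nM full-length human furin at pH 7.0 after a 15-min compound preincubation. Inhibition derives from the 15-min fluorescence increase at 37C.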

Furin (Homo sapiens), sequence (P09958 whole entry, looked up): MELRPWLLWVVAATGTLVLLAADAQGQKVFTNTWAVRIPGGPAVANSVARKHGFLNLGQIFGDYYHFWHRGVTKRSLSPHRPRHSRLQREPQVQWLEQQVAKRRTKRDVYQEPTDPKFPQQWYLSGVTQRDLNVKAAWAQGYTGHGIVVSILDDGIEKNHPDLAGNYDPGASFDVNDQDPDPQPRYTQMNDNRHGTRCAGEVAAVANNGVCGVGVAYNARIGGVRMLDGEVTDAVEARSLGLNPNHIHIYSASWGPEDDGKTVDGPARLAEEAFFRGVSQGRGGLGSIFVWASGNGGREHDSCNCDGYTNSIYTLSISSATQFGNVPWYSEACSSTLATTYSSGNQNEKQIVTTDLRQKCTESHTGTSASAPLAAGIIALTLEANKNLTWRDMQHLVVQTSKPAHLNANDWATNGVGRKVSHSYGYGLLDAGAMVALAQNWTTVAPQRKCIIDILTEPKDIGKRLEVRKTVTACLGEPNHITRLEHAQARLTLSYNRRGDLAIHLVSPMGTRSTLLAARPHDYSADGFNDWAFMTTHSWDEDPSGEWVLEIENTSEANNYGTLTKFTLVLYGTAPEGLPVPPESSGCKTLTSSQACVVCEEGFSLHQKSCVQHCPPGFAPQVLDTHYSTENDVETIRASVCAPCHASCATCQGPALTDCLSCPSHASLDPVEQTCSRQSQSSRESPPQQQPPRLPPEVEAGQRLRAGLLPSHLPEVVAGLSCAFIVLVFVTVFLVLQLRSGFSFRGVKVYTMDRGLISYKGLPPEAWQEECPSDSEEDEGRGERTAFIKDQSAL

Row | Structure (SMILES) | Potency
1 | O=C(NOCC1CC1)c1cc(Br)c(F)c(F)c1Nc1ccc(I)cc1Cl | inactive
2 | COc1ccc(/C=C/c2nc(NCCCN(C)C)c3ccccc3n2)cc1 | 24.1 µM (active)
3 | NC(=O)C(=O)O | inactive
4 | Oc1cc2c(cc1O)CN(C(=S)NCCc1ccc(Cl)cc1)CCC2 | inactive
5 | O=C(c1cc(O)c(O)c([N+](=O)[O-])c1)c1ccccc1F | inactive

Test system: Zika virus NS2B-NS3 protease (unlinked)
Experiment: Optimization of GU AMC qHTS for Zika virus inhibitors: Unlinked NS2B-NS3 protease assay (AID 1347151); also: nearly all actives have a fitted effect of over 80% in size; also: potency is read from the fitted curve at half-maximal effect
Conditions: recombinant ZIKV NS2B-NS3 protease, fluorogenic AMC substrate; series mostly up to 52.5 µM
In short: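 Fluorescence gain (340/450 nm) over 15 min at room temperature, ~20% conversion, gave percent inhibition fitted to a 4-parameter Hill equation; enzyme was unlinked NS2B-NS3 (25 nM final), pH 8.0 Tris buffer.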

Row | Structure (SMILES) | Potency
6 | COc1ccc(/C=C/c2nc(NCCCN(C)C)c3ccccc3n2)cc1 | 26.7 µM (active)
7 | NC(=O)C(=O)O | inactive
8 | Oc1cc2c(cc1O)CN(C(=S)NCCc1ccc(Cl)cc1)CCC2 | 23.8 µM (active)
9 | O=C(c1cc(O)c(O)c([N+](=O)[O-])c1)c1ccccc1F | 2.99 µM (active)

Test system: Zika virus NS2B-NS3 protease (linked construct)
Experiment: Confirmatory screen NINDS AMC qHTS for Zika virus inhibitors (AID 1347152); also: top concentration of the series differs between compounds; nearly all actives have a fitted effect of over 70% in size
Conditions: Purified linked NS2B-NS3, AMC substrate fluorescence; series mostly up to 56.6 µM
In short: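 IC50s from 4-parameter Hill fits of percent inhibition, based on AMC fluorescence gain (340/450 nm) over 15 min with 10 microM Bz-Nle-KRR-AMC. Enzyme: 1 nM linked NS2B-NS3 in Tris-HCl pH 8.0; 15-min compound preincubation.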

Row | Structure (SMILES) | Potency
10 | O=C(NOCC1CC1)c1cc(Br)c(F)c(F)c1Nc1ccc(I)cc1Cl | inactive
11 | COc1ccc(/C=C/c2nc(NCCCN(C)C)c3ccccc3n2)cc1 | inactive
12 | Oc1cc2c(cc1O)CN(C(=S)NCCc1ccc(Cl)cc1)CCC2 | inactive

Test system: Zika virus NS2B-NS3 protease (unlinked complex)
Experiment: Confirmatory screen GU AMC qHTS for Zika virus inhibitors (AID 1347153); also: nearly all actives have a fitted effect of over 70% in size
Conditions: Recombinant NS2B-NS3 protease, AMC substrate fluorescence; series mostly up to 57.1 µM
In short: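 Fluorescence change (ex 340/em 450 nm) over 15 min, ~20% substrate conversion, normalized to no-inhibitor and no-enzyme controls, then Hill-fitted. Unlinked protease at 25 nM; AMC peptide 10 µM.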

Row | Structure (SMILES) | outcome
13 | O=C(NOCC1CC1)c1cc(Br)c(F)c(F)c1Nc1ccc(I)cc1Cl | inactive
14 | COc1ccc(/C=C/c2nc(NCCCN(C)C)c3ccccc3n2)cc1 | inactive
15 | Oc1cc2c(cc1O)CN(C(=S)NCCc1ccc(Cl)cc1)CCC2 | inactive
16 | O=C(c1cc(O)c(O)c([N+](=O)[O-])c1)c1ccccc1F | inactive

Test system: Zika virus NS2B-NS3 protease
Experiment: Primary screen GU AMC qHTS for Zika virus inhibitors (AID 1347154); also: nearly all actives have a fitted effect of over 70% in size; also: potency is read from the fitted curve at half-maximal effect
Conditions: Zika NS2B-NS3 unlinked protease, AMC fluorogenic substrate; series mostly up to 54.1 µM
In short: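 Unlinked Zika NS2B hydrophilic domain–NS3 protease complex at 25 nM in 10 mM Tris-HCl pH 8.0, 0.01% Tween 20, with an AMC peptide substrate. Fluorescence change (340/450 nm) over 15 min at room temperature, normalized to controls, fitted to 4-parameter Hill.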

Row | Structure (SMILES) | Potency
17 | Oc1c(Br)cc(Br)c2cccnc12 | inactive
18 | COC(=O)c1nc(Cl)c(Cl)nc1N | 10 µM (active)
19 | [O-][n+]1ccccc1SSc1cccc[n+]1[O-] | inactive
20 | CN(C)c1ccc(C(=C2C=CC(=[N+](C)C)C=C2)c2ccccc2)cc1 | inactive
21 | COC(=O)Nc1nc2ccc(C(=O)C3CC3)cc2[nH]1 | inactive
22 | Oc1cc2c(cc1O)CN(C(=S)NCCc1ccc(Cl)cc1)CCC2 | inactive
23 | Nc1ccc([N+](=O)[O-])cc1O | inactive
24 | CCOC(=O)c1ccccc1O | inactive
25 | CCCSc1ccc2nc(NC(=O)OC)[nH]c2c1 | inactive
26 | N=C1N=C(N)c2cc3ccccc3cc21 | 23.3 µM (active)

Test system: not listed separately
Experiment: Confirmatory screen NINDS Rhodamine qHTS for Zika virus inhibitors (AID 1347161); also: nearly all actives have a fitted effect of over 60% in size; also: potency is read from the fitted curve at half-maximal effect
Conditions: purified enzyme assay, Rhodamine110 substrate fluorescence, 15 min; series mostly up to 114 µM
In short: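 Single-chain NS2B-NS3 protease, 25 nM, pH 8.0; compounds preincubated 15 min. Activity: Rhodamine110 release from 1.5 microM substrate over 15 min, room temperature, data fitted to 4-parameter Hill.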

Row | Structure (SMILES) | Potency
27 | O=C(NOCC1CC1)c1cc(Br)c(F)c(F)c1Nc1ccc(I)cc1Cl | 3.92 µM (active)
28 | COc1ccc(/C=C/c2nc(NCCCN(C)C)c3ccccc3n2)cc1 | inactive
29 | O=C(c1cc(O)c(O)c([N+](=O)[O-])c1)c1ccccc1F | 17.5 µM (active)
